# Screening data deposited in PubChem BioAssay by National Center for Advancing Translational Sciences (NCATS).
# Hits are enriched below; roughly 21% of the tested compounds scored in any of these assays.
# Shiga inhibitor – A qHTS for Small Molecule Inhibitors of Shiga Toxin | Vero cells, Shiga toxin protein synthesis inhibition reporter | inhibition, % at 38.7 µM | 290,000 tested, 9.2% active | AID 2315, 2010; in the data active = inhibition mostly above about 28%, no sharp cut-off; inactive = mostly below about 43%; note: 0% is about no effect
# SARS PLpro yeast – qHTS of Yeast-based Assay for SARS-CoV PLP. S. cerevisiae expressing SARS-CoV PLpro, growth rescue. Potency, µM (doses to about 32.9 µM), for inactives: top-dose activity, positive = growth rescue, most hits filed as activators. 330,000 tested, 0.19% active. AID 485353, 2010; note: potency is the fitted concentration of half-maximal effect; 0% is about no effect; nearly all actives have a fitted effect of over 55% in size
# CHX counter – Cycloheximide Counterscreen for Small Molecule Inhibitors of Shiga Toxin | cell reporter, cycloheximide protein synthesis inhibition counterscreen | max response, % | 300,000 tested, 12% active; in the data active = max response mostly above about 13%, no sharp cut-off; inactive = mostly below about 14%; note: read at 38.3 µM for the half of the compounds with a filed dose; 0% is about no effect
# Pf growth 48h – Primary qHTS for delayed death inhibitors of the malarial parasite plastid, 48 hour incubation. P. falciparum luciferase growth in erythrocytes, 48 h. Potency, µM (series often up to 28.7 µM), without a hit: at the top dose activity change, negative = inhibition, usual class: inhibitors. 310,000 tested, 5.9% active; active = well fitted inhibition curve with a large enough effect; inconclusive = small, poorly fitted or top-dose-only effect, or another doubt; inactive = no such curve, though single readings can be large or run the other way; note: potency is the fitted concentration of half-maximal effect; % is set by controls: 0 for no effect and ±100 for the full control effect
#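 A one-generation exposure of luciferase-tagged malaria parasites in RPMI 1640/Albumax erythrocyte culture, 37 C and 5% CO2. Inhibition is inferred from decreased luminescence after adding detection reagent.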
# Pf growth 96h – Primary qHTS for delayed death inhibitors of the malarial parasite plastid, 96 hour incubation | P. falciparum luciferase reporter growth, 96 h | Potency, µM (titrated, usually from 28.7 µM), for inactives: at the top dose activity change, negative = inhibition, hits mostly inhibitors | 320,000 tested, 6.9% active | AID 504834, 2011; active = well fitted inhibition curve with a large enough effect; inconclusive = small, poorly fitted or top-dose-only effect, or another doubt; inactive = no such curve, though single readings can be large or run the other way; note: potency is the fitted concentration of half-maximal effect; % is set by controls: 0 for no effect and ±100 for the full control effect
#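 Compounds incubated with erythrocytes infected by luciferase-expressing P. falciparum (2% hematocrit, 0.05% parasitemia final) for 96 hours, 37 C in 5% CO2. Growth inhibition scored as decreased luciferase luminescence.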
# NS1 function inh – qHTS Assay for Inhibitors of Influenza NS1 Protein Function; Potency, µM (doses to about 46.1 µM), without a hit: at the top dose activity, positive = more growth; 270,000 tested, 0.4% active; AID 2326, 2010; note: potency is the fitted concentration of half-maximal effect; actives are rising curves; nearly all actives have a fitted effect of over 50% in size
#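 S. cerevisiae expressing influenza A NS1, grown in glucose, washed, then diluted 1:100 into pH 6.0 -URA galactose medium with 23 nl compound. Growth recovery read as OD600; NS1-free strain serves as control.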
# An asterisk follows results filed as active; u = inconclusive; x = no result shown. Unless noted, calls come from the whole dose curve.
SMILES,Shiga inhibitor,SARS PLpro yeast,CHX counter,Pf growth 48h,Pf growth 96h,NS1 function inh
O=C(CSc1ccsc1[N+](=O)[O-])NCc1ccco1,10,-2%,6,12µM*,u,x
COc1cccc(OCCn2cc(C=O)c3ccccc32)c1,x,-4%,23*,70%,-22%,u
Cc1onc(-c2ccccc2)c1C(=O)NNC(=O)c1ccccc1Br,x,2%,x,3%,-20%,x
Cc1ccc(NC(=O)C(C)N=C2NS(=O)(=O)c3ccccc32)cc1F (stereo not given),63*,-1%,29*,-2%,39%,6%
COc1ccc(-c2ncc(CN3CCC(CO)(Cc4cccc(OC)c4)CC3)cn2)cc1,27,0%,8,10µM*,u,-2%
CCOC(=O)c1sc(NS(=O)(=O)c2ccccc2Cl)nc1C,-9,9%,-1,-10%,x,17%
O=C1c2ccccc2C(Nc2ccc3c(c2)OCCO3)N1Cc1ccc2c(c1)OCO2 (stereo not given),62*,-21%,31*,u,-19%,-69%
O=C(NCC1CCCO1)c1ccc(OC2CCN(C(=O)C3CC3)CC2)cc1 (stereo not given),33,-2%,-1,0%,66%,-3%
C=CCNC(=S)/N=c1/scc(C)n1C,24,19%,19*,54%,35%,-1%
CC(=O)c1cccc(NC(=O)C2=CN3CCS(=O)(=O)N=C3C=C2)c1,x,1%,x,-12%,-13%,x
Cc1ccc(NC(=O)c2sc3nc[nH]c(=O)c3c2C)c(C)c1,23,-6%,27*,73%,u,-12%
CCOc1ccc2nc(NC(=O)/C=C/c3ccc4c(c3)OCO4)sc2c1,-11,17%,-2,16%,174%,11%
CC(C)n1ncc2c(C(=O)N3CCN(c4ccc(F)cc4)CC3)cc(-c3ccccc3)nc21,x,10%,x,12µM*,12µM*,x
Brc1csc(C=Nc2ccc3c(c2)OCCOCCOCCOCCO3)c1,-10,6%,0,14%,34%,0%
CCOC(=O)/C=C/C(=O)Nc1ccc(S(=O)(=O)Nc2nccs2)cc1,-2,0%,0,u,71%,3%
CCC(C)C(NCc1cccc(C)c1)C(=O)O (stereo not given),x,x,x,x,x,-9%
CCCNC(=O)c1cc2ccccc2c(=O)o1,57*,-6%,21*,-2%,3%,-13%
CC1(C)Oc2ccc3ccc(=O)oc3c2[C@@H](O)[C@@H]1O,x,8%,x,u,70%,x
O=S(=O)(c1ccc2c(c1)OCCO2)N1CCN(S(=O)(=O)c2ccc3nc(Cl)c(Cl)nc3c2)CC1,18,x,27*,x,x,x
O=c1[nH]c(N/N=C\c2ccc3c(c2)OCO3)nc2ccccc12,54*,-1%,53*,-76%,-29%,8%
CCOc1ccc(N=C2C(=O)N(CN3CCOCC3)c3ccccc32)cc1,60,-4%,15,4%,13µM*,0%
CCN(Cc1ccc(Cl)s1)C(=O)c1cccc(OCc2c(C)noc2C)c1,x,0%,x,x,x,x
O=C(CCSc1nc(-c2ccco2)cc(C(F)(F)F)n1)NCCc1ccccc1,54,-2%,33*,u,3%,-14%
CCOC(=O)N1CCN(S(=O)(=O)N2CCCC(C(=O)NCCCN3CCCCC3CC)C2)CC1 (stereo not given),-8,-3%,-3,u,0%,-8%
CCOc1ccc(N(CC(=O)O)S(=O)(=O)c2ccc(OC)c(OC)c2)cc1,1,-3%,-1,10%,-13%,4%
SMILES,Shiga inhibitor,SARS PLpro yeast,CHX counter,Pf growth 48h,Pf growth 96h,NS1 function inh
C=CCSc1n[nH]c(-c2ccc(OCCC)cc2)n1,125*,-15%,50*,-28%,-2%,-95%
N#CCc1nc2ccc(S(=O)(=O)N3CCOCC3)cc2s1,-2,1%,1,15µM*,13µM*,16%
CC(=O)c1c(C(C)=O)c(C)n(-c2ccc(N)c(C)c2)c1C,-5,2%,2,-19%,x,0%
CSC1=NCCN1C(=O)c1ccc(Br)o1,92*,21%,39*,x,u,u
CCOC(=O)C1CCN(S(=O)(=O)c2ccc(Br)c(OCC)c2)CC1,5,-4%,-3,5%,4.7µM*,-6%
CNc1cnn(-c2ccc(C)cc2)c(=O)c1Sc1ccc(C)cc1,-5,0%,-5,-2%,-23%,-4%
N/C(=N\OC(=O)COc1ccc2ccccc2c1Br)c1ccncc1,91*,-3%,24*,26%,-13%,-1%
Cc1ccc(N2C(=O)C(NC(=O)c3ccccc3)(C(F)(F)F)C3=C2CC(C)(C)CC3=O)cc1 (stereo not given),-4,8%,-2,u,-16%,6%
Cc1ccc(S(=O)(=O)N2CCOCC2)cc1NC(=O)c1ccc(F)cc1F,x,-6%,x,x,x,x
O=C(NCC(=O)N(c1ccccc1F)C(C(=O)NC1CCCC1)c1cccnc1)c1ccco1 (stereo not given),-9,1%,-2,19%,u,-6%
CC(C)CC(=O)NC(=S)Nc1ccc(N2CCOCC2)cc1,48*,11%,24*,39%,47%,26%
Cc1ccc(NC(=O)CCNS(=O)(=O)c2ccc3c(c2)CCC(=O)N3)cc1F,7,0%,-1,50%,9.3µM*,2%
COc1ccc(-c2noc(C3CCCN(C(=O)c4ccccc4C)C3)n2)cc1 (stereo not given),10,-5%,1,u,u,-28%
CCN(CC)S(=O)(=O)c1ccc(OC)c(NC(=O)C2CC(=O)N(c3ccc(C)cc3)C2)c1 (stereo not given),-4,0%,-6,u,21%,-3%
O=[N+]([O-])c1ccccc1/C=N/N1CCN(c2ccccn2)CC1,47*,-10%,37*,-12%,121%,-12%
O=[N+]([O-])c1ccc(N=Nc2c(Cl)cc(O)cc2Cl)cc1,111*,-12%,29*,u,u,-124%
Cc1ccc(C2C(C#N)=C(N)Oc3cc(N)ccc32)cc1 (stereo not given),-12,-3%,-2,-3%,-27%,-1%
O=C1CCN(c2ncccc2[N+](=O)[O-])CC1,-7,1%,-2,u,32%,x
O=C1NC(=S)N/C1=C\c1cccnc1,7,1%,7,55%,-6%,-3%
CCn1c(O)c(C=NC2CCCC(C)C2C)sc1=S (stereo not given),110*,-1%,51*,-7%,u,-5%
CC(=O)NC1(c2ccc(F)cc2)CCN(C(=O)Nc2ccc(F)cc2F)CC1,18,3%,-1,-26%,451%,6%
O=C(NCCS(=O)(=O)N1CCCCCC1)c1ccccc1,x,4%,x,2%,7%,x
